TDP1 cell CPT: DT40-hTDP1 cell growth loss with CPT; chicken DT40 Tdp1-/-;hTDP1 cells + 20 nM CPT, ATP luminescence, 48 h; Potency, µM (top dose mostly 46.2 µM), usual class: inhibitors; 420,000 tested, 12% active; also: nearly all actives have a fitted effect of over 55% in size
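Chicken DT40 Tdp1-/- cells complemented with human TDP1, 400 cells/well, exposed to compounds plus 20 nM camptothecin for at least 48 h at 37 C; viability read as ATP content by CellTiter-Glo luminescence.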
TGFb inhibitor: inhibitors of TGF-b signaling; AID 588855; Potency, µM (highest dose often 46.1 µM), most hits filed as inhibitors; 410,000 tested, 1.2% active; HepG2 CAGA-GFP TGF-b/SMAD3 reporter, GFP fluorescence, 18 h; TGF-beta stimulated, 500 pg/mL final; also: nearly all actives have a fitted effect of over 65% in size
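Using HEPG2 CAGA-GFP reporter cells at 1000 cells/well, we pinned test compounds, stimulated with recombinant TGF-beta (500 pg/mL final) and measured total well GFP after 18 h.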
ATXN viability: viability counter-screen for ATXN expression inhibitors. S2 cells (HEK-293 line with an ATXN2-luciferase reporter) viability, CellTiter-Fluor protease fluorescence, 24 h. Potency, µM (series often up to 56.7 µM), most hits filed as cytotoxic. 400,000 tested, 0.49% active; also: nearly all actives have a fitted effect of over 40% in size
ATXN2 expr inh: inhibitors of ATXN2 expression | HEK-293 ATXN2-luciferase reporter, luminescence, 24 h | 360,000 tested, 0.72% active | Potency, µM (highest dose often 57 µM), most hits filed as inhibitors | AID 1745845; also: nearly all actives have a fitted effect of over 55% in size
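ATXN2-luciferase reporter cells (luciferase flanked by upstream and downstream ATXN2 gene portions) were treated 24 h at 37 °C with compounds at up to 57 uM. SteadyGlo luminescence gave expression; GF-AFC fluorescence gave viability.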
DT40 TDP1 no CPT: qHTS for Inhibitors of human tyrosyl-DNA phosphodiesterase 1 (TDP1): qHTS in cells in absence of CPT. DT40 Tdp1-/- hTDP1 cells, no CPT, ATP luminescence, 48 h. Potency, µM (doses to about 46.2 µM), hits mostly inhibitors. 420,000 tested, 15% active. AID 686978, 2013; also: nearly all actives have a fitted effect of over 55% in size
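Compound effects on proliferation are scored in DT40 Tdp1-/-;hTDP1 cells in the absence of CPT. ATP levels (CellTiter-Glo luminescence) are recorded after a ≥48 hr, 37 °C incubation.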
HepG2 viability: counter-screen for TGF-b inhibitors: cytotoxicity in HepG2 cells; Potency, µM (highest dose often 46.1 µM), most hits filed as cytotoxic; AID 588856; 410,000 tested, 0.76% active; HepG2 CAGA-GFP viability, ATP luminescence, 18 h
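CellTiter-Glo luminescence gave cytotoxicity after 18 hours at 37 degrees C. The cells were HepG2 CAGA-GFP in 1% FBS DMEM, stimulated with 500 pg/mL TGF-beta after compound addition. %Activity was normalised to no-cell wells (complete cell-killing) and DMSO (no toxicity), and curves were fitted and classified.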
Hits are given with their value; . = inactive; ? = inconclusive; / = no result shown. Most compounds without a hit are left out; they make up all but 17% or so of the library. Calls follow the shape of the dose curve; as a rule, active = well fitted curve in the direction sought with a large enough effect; inconclusive = small, poorly fitted or top-dose-only effect, or another doubt; inactive = no such curve, though single readings can be large; an effect the other way counts as inactive or inconclusive.

SMILES | TDP1 cell CPT | TGFb inhibitor | ATXN viability | ATXN2 expr inh | DT40 TDP1 no CPT | HepG2 viability
Cc1cccc2sc(NNC(=O)c3cc(-c4cccs4)nc4ccccc34)nc12 | 4.11µM | ? | ? | ? | 4.11µM | .
Cc1ccc(N2C(N)=C(C#N)C(c3cccnc3)C3=C2CC(C)(C)CC3=O)cc1 (centres undefined) | ? | . | ? | . | ? | .
O=C(Nc1ccc2c(c1)CCCN2C(=O)c1cccs1)c1ccc(F)c(F)c1 | 16µM | ? | 25µM | ? | 21µM | .
COC(=O)[C@H](CCCN=C(N)N)NS(=O)(=O)c1ccc(C)cc1 | / | / | / | . | / | /
Cc1cc(/C=C(\C#N)C(=O)Nc2ccc(Cl)cc2)c(C)n1-c1ccc(N2CCOCC2)c([N+](=O)[O-])c1 | 7.3µM | . | ? | . | 7.3µM | .
Cn1cc(CN2CCC(C(=O)NC(c3ccc(-c4ccccc4)cc3)c3cnccn3)CC2)c2ccccc21 (centres undefined) | 13µM | ? | 20µM | . | 16µM | 11µM
C[C@H]1CN([C@@H](C)CO)C(=O)CCCn2cc(nn2)CO[C@@H]1CN(C)C(=O)Oc1ccccc1 | . | . | . | . | . | .
CC1CCC(NC(=O)c2cccc(S(=O)(=O)N3CCOCC3)c2)CC1 (centres undefined) | . | ? | . | / | ? | .
Cc1cc(C)n(CCc2nc(-c3ccc(C(C)(C)C)cc3)cs2)n1 | 23µM | ? | . | . | 12µM | .
CCOC(=O)c1c(C)oc2ncnc(N3CCN(c4ccccc4OC)CC3)c12 | ? | . | . | . | 16µM | .
COc1ccc(C(CNC(=O)c2cccc(S(=O)(=O)Nc3ccccc3OC)c2)N2CCCC2)cc1 (centres undefined) | ? | . | . | . | ? | .
COc1cc(NC(=O)c2ccccc2F)c(OC)cc1NC(=O)CN1CCCCC1 | ? | . | . | . | 16.4µM | .
CCCCC(=O)N1C/C=C\C(c2ccc(OC)cc2)N(Cc2ccc(F)cc2)C(=O)C1C (centres undefined) | / | ? | / | / | / | .
O=C(NC12CC3CC(CC(C3)C1)C2)c1cc2nc(-c3ccco3)cc(C(F)(F)F)n2n1 | 20.6µM | . | . | . | 25.9µM | .
COc1ccc(C(=O)NCCn2cc(SCc3cc(C)ccc3C)c3ccccc32)cc1 | 13µM | ? | ? | ? | ? | .
CCOC(=O)c1c(-c2ccc(OC)cc2)oc2c1C(OC(C)=O)CCC2 (centres undefined) | ? | / | . | . | 21µM | /
OC[C@@H]1CN(Cc2ccc3c(c2)OCO3)C[C@H](n2cnc3c(N4CCCC4)ncnc32)O1 | ? | . | . | . | ? | .
C=C(C)COc1ccc(-c2[nH]ncc2-c2ccc(OC)c(OC)c2)c(O)c1 | 1.5µM | ? | / | ? | 1.6µM | .
Cc1cnc(CNc2ncnc3ccc(-c4ccccc4C#N)cc23)cn1 | . | / | / | / | . | /
Nc1nc2ccccc2n1/N=C/c1ccc([N+](=O)[O-])s1 | 2.1µM | ? | . | ? | 2.9µM | .
COc1cccc(CN2CCC2(C)C(=O)Nc2ccc3c(c2)OCO3)c1F (centres undefined) | 23µM | . | ? | ? | ? | .

Screening data as filed in PubChem.
